A selection: hits, their analogues and other compounds. The true share with any hit is near 3.5%.
Pf apPOL block = Pf-apPOL DNA polymerase inhibition | Recombinant Pf-apPOL, molecular beacon fluorescence, 1.5 h | 0.25% of 210,000 active | inhibition, % at 10 µM
mHTT CaM bind = inhibitors of human mutant huntingtin-calmodulin interaction; inhibition, % at 15 µM; P42858; 3.6% of 190,000 active; AlphaScreen His-mHTT/GST-CaM binding, luminescence; AID 1671202;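 further: 0% = both proteins with DMSO and 100% = one protein alone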
The depositor's hits bear a star; . = not tested or not shown. No stated cut-off is given here; in the data, active means inhibition above about 50%; inactive means the rest.

SMILES | Pf apPOL block | mHTT CaM bind
Clc1ccc(Cn2nnc(-c3ccccc3)n2)cc1Cl | -4 | -66
CCN(CC)C(=O)C1CCCN(Cc2ccc([N+](=O)[O-])o2)C1 (configuration not stated) | -28 | 2
O=C1C(Nc2cccc(O)c2)=C(n2nnc3ccccc32)C(=O)c2ccccc21 | -2 | 21
Cc1ccc(-c2n[nH]c3c2CN(C(=O)c2ccoc2)CC3)cc1 | -9 | 10
Cc1cccc(N2CCN(C(=O)c3ccccc3C)C(C)C2=O)c1 (configuration not stated) | 1 | 12
COc1cc(-c2nc3cc(C(C)(C)C)ccc3o2)ccc1O | 2 | 56*
C=CCN1C(=O)C(O)(CC(=O)c2ccc(OC)c([N+](=O)[O-])c2)c2ccccc21 (configuration not stated) | -1 | 15
CCOc1ccc(-n2c(SC(CC)C(=O)N(CC)CC)nc3n[nH]c(C)c3c2=N)cc1 (configuration not stated) | -3 | 52*
CCOc1ccc(CN(CCc2ccc3c(c2)OCO3)Cc2cc(OC)c(OC)c(OC)c2)cc1 | -5 | 11
O=C(O)c1cc2c3c(c1)C1C=CCC1C(c1ccccc1F)N3CC1CC=CC21 (configuration not stated) | -7 | 70*
O=C(CSc1ccc(F)cc1)Nc1ccc(-c2cn3c(n2)SCC3)cc1 | -6 | 27
CCOc1cc2c(c([N+](=O)[O-])c1)NC(c1ccc([N+](=O)[O-])cc1)C1CC=CC21 (configuration not stated) | 1 | 50*
COc1cc(C2C(C#N)=C(N)Oc3n[nH]c(-c4ccc(Cl)c(Cl)c4)c32)ccc1O (configuration not stated) | -1 | 99*
CCOCCCNC(=O)C1(C)CCC(=O)N1c1ccccc1CC (configuration not stated) | -7 | 1
COc1ccc(N/C(C)=C/C(=O)c2ccccc2)c(OC)c1 | -1 | 51*
N#Cc1ccc(Oc2ccc(N)cc2)cc1 | -4 | 0
O=C1c2ccccc2C(=O)N1CCSc1nnc2sc3ccccc3n12 | -2 | 4
COc1ccc(C(=O)NC(Nc2ccc(C)cc2C)C(Cl)(Cl)Cl)cc1 (configuration not stated) | 3 | 8
Cc1[nH]c2ccccc2c1SCCNC(=O)c1c(F)cccc1F | -8 | 12
Cc1cccc(NC(=O)COc2ccc(Cl)c(C)c2)n1 | 0 | 7
COc1ccc(NC(=O)c2cc3cn(C4CC4)cc3s2)c(C)c1 | 10 | 52*
COC(=O)CNC(=O)N1CCCC1c1cc(C(C)C)on1 (configuration not stated) | 2 | -9
O=C(Nc1ccc([N+](=O)[O-])cc1)N1CCc2ccccc21 | -2 | -4
CC(C)CNC(=O)C1CC(=O)N(CCc2c[nH]c3ccc(F)cc23)C1 (configuration not stated) | -2 | 1
O=C(CCSc1ccccc1)N1CC(c2nc(-c3cccc(Cl)c3)no2)C1 | -19 | 67*
SMILES | Pf apPOL block | mHTT CaM bind
COc1ccc(Cl)cc1NC(=O)c1cnn2c(C(F)(F)F)cc(-c3ccco3)nc12 | 5 | 1
COc1ccc(CNC(=O)c2cn(C)c(=O)c3c2c2ccccc2n3C)cc1 | -3 | 5
CC(C)(C)c1ccc(C(=O)NCCC(=O)N2CCC3(CC2)OCCO3)cc1 | 1 | 3
CCNc1cc(N2CCC(CCC(=O)Nc3ccc(OC)c(OC)c3)CC2)ncn1 | -1 | 8
OC(COCC12CC3CC(CC(C3)C1)C2)CN1CCN(c2ccccc2)CC1 (configuration not stated) | 1 | 57*
O=C1CCCC2=C1C(c1cccnc1)Nc1ccc(C(=O)c3ccccc3)cc1N2 (configuration not stated) | -2 | 10
CCc1c(C2CCN(C(=O)c3ccc(C#N)cc3)CC2)noc1N | -3 | 3
O=C(NCCCN1CCCC1)c1cc2n(n1)CCCN(Cc1ccc(Cl)cc1)C2=O | -5 | 52*
COc1cccc(C2Nc3ccccc3NC3=C2C(=O)CC(c2ccc(Cl)cc2)C3)c1OC (configuration not stated) | 5 | 80*
CCOc1ccc(CN2CCc3nc(N4CCN(c5ccccc5F)CC4)ncc3C2)cc1 | 3 | 5
Cc1ccc(C)c(N2CCN(C(=O)CN3C(=O)CCCc4ccccc43)CC2)c1 | -2 | 2
CCCc1cc(C2CCCN2C(=O)c2cccc(F)c2)no1 (configuration not stated) | 0 | -7
COc1cccc2c1OC1(C=C2)N(C)c2ccc([N+](=O)[O-])cc2C1(C)C (configuration not stated) | 5 | 8
CCCCN(CC)S(=O)(=O)c1ccc(C(=O)Nc2nnc(CC)o2)cc1 | -2 | 24
Cc1ccc2sc(N(CCCn3ccnc3)C(=O)c3ccc4c(c3)OCCO4)nc2c1C | -6 | 58*
CCOc1ccccc1NC(NC(=O)c1ccco1)C(=O)c1ccc(Cl)cc1 (configuration not stated) | -4 | 43
O=C(O)c1ccc(O)c(C=Nc2ccc(Br)cc2)c1 | 0 | 85*
CN1CCCc2cc(CCNC(=O)C34CC5CC(CC(C5)C3)C4)ccc21 | 1 | 53*
COc1cc(NS(=O)(=O)c2ccc(NC(=O)C34CC5CC(CC(C5)C3)C4)cc2)nc(OC)n1 | 3 | 3
